# Compound activity: PubChem, National Center for Advancing Translational Sciences (NCATS)
# Rows were chosen to be rich in hits. Some 9.2% of all compounds tested hit in one or more screens of this group.
# ELG1 genotox: inducers of genotoxicity in HEK293T ELG1-luciferase cells; 330,000 compounds, 1.3% hits; HEK293T ELG1-luciferase reporter, luminescence, 16 h; Potency, µM (top dose mostly 46 µM), for inactives: top-dose activity change, positive = activation, actives largely listed as activators; note: % of control where 0% means no effect; nearly all actives have a fitted effect of over 60% in size
#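 HEK293T cells expressing luciferase-tagged ELG1 were treated with compound or DMSO for 16 hr at 37°C. Luciferase activity was then read after 30 min with ONE-Glo at room temperature; rising signal flags genetic stress.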
# ELG1 DNA repair: ELG1-dependent DNA repair inhibition. 330,000 compounds, 2.3% hits. Potency, µM (highest dose often 46.1 µM), without a hit: at the highest dose activity change, negative = inhibition, usual class: inhibitors. HEK293T ELG1-luciferase reporter, luminescence, 16 h; DNA damage induced by 5-fluorouridine; note: % is set by controls: 0 for no effect and ±100 for the full control effect; nearly all actives have a fitted effect of over 55% in size
#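 Overnight (16 hr) co-exposure of 2,000 cells/well to 5-fluorouridine and compound at 37 °C preceded detection. Luciferase was quantified via ONE-Glo luminescence; loss of signal denotes inhibition.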
# SMN2 splice enh: increases expression of the SMN2 splice variant. AID 1458. HEK293 SMN2-luciferase splicing reporter, luminescence, 30-36 h. 210,000 compounds, 2.8% hits. Potency, µM (top dose mostly 46.1 µM), for inactives: at the highest dose activity change, positive = activation, most hits filed as activators; note: % of control where 0% means no effect; nearly all actives have a fitted effect of over 55% in size
#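 HEK293 cells carry an SMN2 minigene-luciferase reporter in which exon 7 inclusion puts luciferase in frame. Cells were seeded at 2000 cells/well, attached for 10-12 hours, then exposed to compounds for 30-36 hours at 37C before ONE-Glo luminescence.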
# Rab9 promoter act: activates the Rab9 promoter; Huh7 Rab9 promoter-luciferase reporter, luminescence, 24 h; Potency, µM (series often up to 9.22 µM), for inactives: at the top dose activation, negative = inhibition, most hits filed as activators; 320,000 compounds, 2.8% hits; AID 485297; note: % of control where 0% means no effect; nearly all actives have a fitted effect of over 60% in size
#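 Promoter activation is measured as luciferase luminescence in Huh7 cells stably transfected with a Rab9 promoter–luciferase construct, following 24 h compound exposure at 37 °C and 10 min reagent incubation at ambient temperature.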
# FLuc counter: inhibits or activates purified firefly luciferase, miR-21 counter-screen; purified FLuc, Km substrates, luminescence inhibition; Potency, µM (top dose mostly 57.5 µM), for the others: top-dose activity change, negative = inhibition, usual class: inhibitors; 360,000 compounds, 6.9% hits;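 note: plate controls were vehicle for no effect and reference inhibitor for full effect; nearly all actives have a fitted effect of over 55% in size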
# Target sequence (P08659 whole entry, looked up): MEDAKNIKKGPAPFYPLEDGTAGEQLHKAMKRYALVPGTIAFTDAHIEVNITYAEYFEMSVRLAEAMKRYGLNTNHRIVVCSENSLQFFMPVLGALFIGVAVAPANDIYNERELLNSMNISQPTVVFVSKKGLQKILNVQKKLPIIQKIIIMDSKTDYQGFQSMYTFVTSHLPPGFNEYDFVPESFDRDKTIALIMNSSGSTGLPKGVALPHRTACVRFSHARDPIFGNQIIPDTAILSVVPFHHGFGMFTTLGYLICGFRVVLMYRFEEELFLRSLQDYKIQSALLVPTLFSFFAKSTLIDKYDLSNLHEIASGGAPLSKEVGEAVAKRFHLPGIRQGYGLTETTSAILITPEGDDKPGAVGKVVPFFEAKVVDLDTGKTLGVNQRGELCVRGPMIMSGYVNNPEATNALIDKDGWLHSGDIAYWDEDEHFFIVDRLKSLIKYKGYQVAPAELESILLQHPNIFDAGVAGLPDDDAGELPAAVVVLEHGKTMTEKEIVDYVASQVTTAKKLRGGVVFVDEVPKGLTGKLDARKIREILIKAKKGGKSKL
#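 Biochemical qHTS of compounds, final roughly 60 µM downward over six points, against 10 nM purified firefly luciferase using Km concentrations of substrates (10 uM D-luciferin, 10 uM ATP) in Tris acetate pH 7.5 buffer; luminescence output.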
# NPC1 promoter act: NPC1 promoter activation; Huh7 NPC1 promoter luciferase reporter, 24 h; Potency, µM (top dose mostly 9.22 µM), for the others: top-dose activation, most hits filed as activators; 320,000 compounds, 2.4% hits; AID 485313; note: % of control where 0% means no effect; nearly all actives have a fitted effect of over 60% in size
#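 Stable NPC1-promoter luciferase Huh7 line; cpd (DMSO) 24 h, 37 °C, 5% CO2; Amplite luciferase reagent 10 min RT; luminescence readout. qHTS format.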
# The depositor's hits bear a star; ? = inconclusive; . = no result given; [ ] = remark or other dose. Calls come from the whole dose curve; as a rule, active = well fitted curve in the direction sought with a large enough effect; inconclusive = small, poorly fitted or top-dose-only effect, or another doubt; inactive = no such curve, though single readings can be large; an effect the other way counts as inactive or inconclusive. Potency is the fitted concentration of half-maximal effect.
SMILES,ELG1 genotox,ELG1 DNA repair,SMN2 splice enh,Rab9 promoter act,FLuc counter,NPC1 promoter act
Cc1ccc(C)c(NC(=O)C2CCCN(c3cnccn3)C2)c1 (stereo not given),-1%,15%,.,4%,1%,4%
Cc1ccc(NCC(=O)NNC2=NCCC2)c(C)c1,1%,-2%,12%,0%,7%,-5%
CC(C)CCn1c(-c2nonc2N)nc2ccccc21,-6%,23µM*,4%,-1%,-1%,-3%
COc1ccc(-n2ncc(C(=O)N3CCN(C4CCCCC4)CC3)c2C2CCN(C(=O)OC(C)(C)C)CC2)cc1,.,.,.,.,-6%,.
O=C(Nc1ccc2ccccc2n1)C1CCCCC1,?,?,.,0.79µM*,6µM*,1.1µM*
Cc1ccc(/C=C2/C(=O)c3ccc(C(=O)O)cc3C2=O)o1,3%,10%,.,-16%,2.7µM*,2%
O=S(=O)(Nc1nc2ccccc2nc1NCc1ccco1)c1ccc(F)cc1,-9%,15µM*,.,-2%,2%,-1%
CCn1c(C(=O)NCc2ccc(F)cc2)cc2oc3ccccc3c21,.,.,?,.,1%,.
Clc1ccc2nc(N3CCCCC3)sc2c1,?,?,11µM*,2.5µM*,2.7µM*,1.4µM*
Cc1c(Cl)cnc(NC(=O)CSc2nnc3ccccn23)c1Cl,18µM*,?,?,?,?,21%
COc1ccc(CC(=O)NNC(=O)c2c(-c3ccccc3Cl)noc2C)cc1OC,0%,20%,.,-3%,0%,-1%
COc1ccc2c3c(c(=O)oc2c1)C1O[C@](CCCCN2C(=O)c4ccccc4C2=O)(Cc2cc(OC)c(OC)cc21)O3,.,.,.,2%[1.84 µM],-8%[11.5 µM],3%[1.84 µM]
COC1=C[C@@H](C)C2CC3OC(=O)C[C@H]4C(C)=C(OC)C(=O)C([C@@]2(C)C1=O)[C@@]34C (stereo not given in full),.,.,-1%,.,.,.
COc1ccc(C2CC(c3ccc(OC)cc3O)=NN2C(=O)c2ccccc2)cc1 (stereo not given),0%,-29%,.,5%,4%,-4%
Cn1c(=O)c2[nH]c(COc3ccc(C(C)(C)C)cc3)nc2n(C)c1=O,-13%,5.8µM*,.,-13%,?,-7%
O=C(NC1CCc2ccccc21)C1CCN(S(=O)(=O)c2ccc(Cl)cc2)CC1 (stereo not given),-3%,-13%,-12%,1%,12%,-1%
Clc1ccccc1OCc1nnc(-c2ccccc2Br)o1,?,?,?,?,12µM*,3.5µM*
Cc1ccc(C)c(NC(=O)c2cc(-c3cc(C)ccc3O)n[nH]2)c1,?,?,.,26%,3µM*,2µM*
COc1ccc(/C=C/C(=O)N(C)C2CCCCC2)cc1Br,?,?,?,22%,24µM*,16%
Cc1ccc(C(=O)N2CCN(c3ccccc3)CC2)cc1NC(=O)c1nsc2ccccc12,.,.,.,.,-4%,.
COc1ccc(-c2oc(=O)c3cc(OC)c(OC)cc3c2C#CCCCO)cc1,10%,?,.,.,.,.
COc1ccc(C(=O)O/N=C(\N)c2cccc(C)c2)cc1OC,?,?,.,?,21µM*,?
O=C(Nc1ccccc1)c1ccc(CSc2ccccn2)cc1,?,?,22µM*,1.6µM*,2.1µM*,1.3µM*
COCC(=O)Nc1c(C(=O)Nc2cccc(OC)c2)oc2ccccc12,?,?,11µM*,3.5µM*,0%,3.5µM*
Cc1ccccc1NC(=O)CSc1nc2c(oc3ccccc32)c(=O)n1-c1ccccc1F,.,.,2%,.,-8%,.
SMILES,ELG1 genotox,ELG1 DNA repair,SMN2 splice enh,Rab9 promoter act,FLuc counter,NPC1 promoter act
COC(=O)c1cnn(-c2ccccc2)c1/C=N/NC(=S)Nc1ccccc1,-7%,21µM*,.,-5%,-2%,0%
COc1ccc(C)cc1N(C(=O)c1ccccc1F)c1nc2ccccc2s1,-5%,5%,-5%,-2%,-2%,-1%
Cn1cccc1C(=O)N1CCC[C@@]2(CCN(c3ncccn3)C2)C1,.,.,-13%,.,.,.
COc1cc(Cl)c(C)cc1NC(=O)COc1ccccc1[N+](=O)[O-],8%,18%,14%,?,2%,3.2µM*
CC1(C)CC(=O)/C(=C(/O)CCCN2C(=O)c3ccccc3C2=O)C(=NC(C)(C)C)C1,0%,-4%,-6%,-1%,2%,3%
COC(c1ccccc1)c1nnc(CCC(=O)NC2CCCCC2)o1 (stereo not given),-1%,9%,.,-3%,-16%,-2%
O=C(N/N=C/c1ccc2c(c1)OCO2)c1ccn(Cc2ccc(Cl)cc2)n1,?,14%,.,-1%,?,17%
Cc1ccc2nc3ccc(N4CCN(C)CC4)nn3c(=O)c2c1,?,?,.,3.5µM*,6µM*,1.6µM*
COc1cc(OC)cc(-c2ncc3ccccn23)c1,4%,-4%,-6%,4%,17µM*,1%
Nc1cc([N+](=O)[O-])ccc1C(=O)O,.,.,-6%,.,.,.
COCc1cccc(C2=CC(=O)C[C@H](c3ccc(F)cc3)C2)c1,-3%,?,.,-8%,0%,1%
Cn1cc(SCC(=O)Nc2nccs2)c2ccccc21,21µM*,?,11µM*,?,12µM*,?
Cc1ccc(Nc2nc(C(=O)N3CCC(C(=O)N4CCN(C)CC4)CC3)cs2)cc1,14%,12%,7%,18%,-17%,14%
CCOc1cccc(C(=O)Nc2ccc3[nH]ncc3c2)c1,?,?,.,2µM*,5.4µM*,2.8µM*
O=C(/C=C/c1cccs1)c1ccc(Br)cc1,8%,?,2%,5%,4.8µM*,-4%
Cn1ccnc1SCC(=O)NC1(C#N)CCCCC1,0%,3%,.,-2%,1%,-10%
Cn1c(-c2ccc(N)cc2)nc2ccccc21,?,?,.,4µM*,19µM*,?
O=C(NCc1ccco1)C1CCN(C(=O)N2CCOc3ccc(Cl)cc32)CC1,.,.,.,.,5%,.
CSc1nc(N)nc(SCC(=O)C23CC4CC(CC(C4)C2)C3)c1C#N,-6%,21µM*,-47%,0%,3%,-1%
Cc1nc(SCC(=O)N2CCC(Cc3ccccc3)CC2)[nH]c(=O)c1C,-7%,3%,.,-3%,1%,-6%
O=C(N/N=C/c1ccc(Cl)s1)C(O)c1ccccc1 (stereo not given),0%,19%,.,11%,-12%,-2%
c1ccc(-c2noc(-c3ccc4c(c3)OCO4)n2)nc1,?,?,0.5µM*,?,0.24µM*,?
